Bioassay records as filed in PubChem.
HT1080-NT tox: kills 2HG-producing HT-1080-NT fibrosarcoma cells; HT-1080-NT fibrosarcoma viability, CellTiter-Glo ATP luminescence, 48 h; Potency, µM (titrated, usually from 46.1 µM), inactives show at the highest dose activity, negative = less viability, hits mostly cytotoxic; 360,000 compounds, 1.6% hits; AID 686970;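 further: NT is the 2HG producing partner of a matched IDH1 knockdown line; 0% = DMSO-treated cells and -100% = media-only wells without cells; nearly all actives have a fitted effect of over 55% in size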
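A 48-hour cytotoxicity screen used HT-1080-NT cells plated 2 hours before compound delivery. ATP-based CellTiter-Glo luminescence measured viability, normalized to DMSO and no-cell controls.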
HT1080 IDH1KD tx: kills HT-1080 cells with IDH1 knockdown; HT-1080 IDH1 knockdown viability, ATP luminescence, 48 h; Potency, µM (highest dose often 46.1 µM), without a hit: at the highest dose activity, negative = toxicity, hits mostly cytotoxic; 360,000 compounds, 2% hits;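 further: 0% = DMSO wells and -100% = cell-free medium wells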
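% activity derives from luminescence (CellTiter-Glo), normalised to DMSO and no-cell wells. HT-1080-IDH1KD cells, 750/well, had 48 h compound exposure at 37 °C.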
KB-V1 MDR tox: kills drug-selected multidrug resistant KB-V1 cells. KB-V1 MDR cells viability, CellTiter-Glo, 72 h. Potency, µM (highest dose often 46.1 µM), usual class: cytotoxic. 400,000 compounds, 3.4% hits. AID 1347076; further: nearly all actives have a fitted effect of over 60% in size
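Cytotoxicity via CellTiter-Glo luminescence after 72 h compound exposure at 37 degrees C. Cells: drug-selected KB-V1 line, DMEM phenol-red free plus 10% FBS. Compounds tested at multiple concentrations; normalized data fitted to concentration-effect curves.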
DT40 TDP1 CPT: DT40-hTDP1 cell growth loss with CPT | Potency, µM (doses to about 46.2 µM), without a hit: top-dose activity change, negative = growth inhibition, usual class: inhibitors | chicken DT40 Tdp1-/-;hTDP1 cells + 20 nM CPT, ATP luminescence, 48 h | 420,000 compounds, 12% hits | AID 686979; further: nearly all actives have a fitted effect of over 55% in size
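Cell growth measured by CellTiter-Glo luminescence after a minimum 48 h, 37 C compound exposure with 20 nM CPT in Tdp1-knockout DT40 cells stably expressing hTDP1, seeded 400/well; qHTS titration format.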
KB-3-1 tox: KB-3-1 parental cell cytotoxicity. KB-3-1 viability, CellTiter-Glo ATP luminescence, 72 h. 400,000 compounds, 1.4% hits. Potency, µM (doses to about 46.1 µM), most hits filed as cytotoxic; further: nearly all actives have a fitted effect of over 60% in size
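72 h, 37 °C compound treatment of KB-3-1 parental cells; CellTiter-Glo added, 10 min, luminescence read. Data corrected against DMSO-only plates and normalized before curve fitting.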
DT40 TDP1 no CPT: qHTS for Inhibitors of human tyrosyl-DNA phosphodiesterase 1 (TDP1): qHTS in cells in absence of CPT | DT40 Tdp1-/- hTDP1 cells, no CPT, ATP luminescence, 48 h | Potency, µM (top dose mostly 46.2 µM), without a hit: top-dose activity change, negative = growth inhibition, usual class: inhibitors | 420,000 compounds, 15% hits | AID 686978, 2013; further: nearly all actives have a fitted effect of over 55% in size
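Growth kinetics read by CellTiter-Glo luminescence after ≥48 hr at 37 °C. Cells: DT40 Tdp1-/- stably carrying human TDP1, 400 per well, compound exposure in the absence of CPT (DMSO vehicle).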
* = called active by the depositor; i = inactive; ? = inconclusive; / = no result given. In the library only some 19% were active in any assay of this set; here they are far more common. The call rests on the fitted dose curve; in most records, active means well fitted curve in the direction sought with a large enough effect; inconclusive means small, poorly fitted or top-dose-only effect, or another doubt; inactive means no such curve, though single readings can be large; an effect the other way counts as inactive or inconclusive. Unless noted, on the % scale 0 is the no-effect control and ±100 the full control effect; potency means the concentration at half of the fitted maximal effect.

SMILES	HT1080-NT tox	HT1080 IDH1KD tx	KB-V1 MDR tox	DT40 TDP1 CPT	KB-3-1 tox	DT40 TDP1 no CPT
COc1ccc2c(c1)C(C)=CC(C)(C)N2S(=O)(=O)c1ccc(C)cc1	0.92µM*	0.92µM*	2.59µM*	5.8µM*	2.06µM*	5.17µM*
Cc1ccc(-n2c(C)cc(/C=N/NC(N)=S)c2C)cc1	-4.5%	-1.2%	i	3.66µM*	i	3.66µM*
CC(=O)c1ccc(N=C2C(=O)Nc3ccccc32)cc1	-24.2%	-19.2%	i	?	i	13µM*
Cc1cccc(CCNC(=O)c2c[nH]c3ccc(S(=O)(=O)Nc4ccccc4F)cc3c2=O)c1	/	/	/	11.6µM*	/	?
O=C(Nc1ccccc1)Nc1ccc2nnsc2c1	?	?	?	20.6µM*	?	16.4µM*
N#Cc1ccc(-c2nc3ccc(Cl)cn3c2Cc2cccc(F)c2)cc1	-5.3%	?	i	?	i	?
CC(C)(C)OC(=O)N1CCC(C(=O)Nc2ccc(C(=O)NC3CC3)cc2)CC1	-0.3%	3.9%	i	2.3%	i	1.0%
CCCn1c(SCC(=O)Nc2cc(S(=O)(=O)N3CCCCC3)ccc2C)n[nH]c1=O	5.1%	-0.2%	?	0.5%	i	5.9%
O=C(NC1CCCCC1)N1CCN(c2nc(-c3ccccc3)cs2)CC1	-24.6%	?	11.6µM*	?	i	25.9µM*
Cc1cc(C(=O)N2CCN(c3ccccc3Cl)CC2)c(C)o1	-23.6%	-16.6%	i	20.6µM*	i	11.6µM*
COc1ccc2oc(=O)c(C(=O)Nc3ccc(C(=O)O)cc3)cc2c1	/	/	i	5.3%	i	5.3%
OC(CNCCc1ccc(Cl)cc1)COc1cc(Cl)ccc1Cl (stereo unspecified)	-2.5%	-1.0%	i	16.4µM*	?	?
C=CC[n+]1cccc2cc(Br)ccc21	/	/	i	-15.5%	i	-16.5%
COc1cccc(CN2CC(O)=C(c3nc(-c4ccc(Cl)cc4)cs3)C2=N)c1	6.4%	13.7%	i	-17.8%	i	9.2µM*
Cc1nn(-c2ccc(F)cc2)c2nc(N)c(C#N)c(-c3ccc(O)c(O)c3)c12	?	?	i	16.4µM*	i	23.1µM*
O=C1NC[C@H](CCCCN2C[C@H](Cc3ccccc3)N(CCc3ccc(O)cc3)C(=O)C2=O)N(CCc2ccccc2)C1=O	19.8%	16.3%	i	9.1%	i	-16.0%
Cc1ccc(CS(=O)Cc2ccc(C(=O)N3CCN(c4cccc(C)c4C)CC3)o2)cc1 (stereo unspecified)	-28.8%	-27.8%	?	?	i	20.6µM*
Cc1cc(Cl)ccc1NC(=O)CN1C(=O)C(=O)c2ccccc21	/	/	i	5.8µM*	i	4.11µM*
O=C(CC(C(=O)N1CCc2ccccc21)n1ccnc1)N1CCc2ccccc2C1 (stereo unspecified)	-1.0%	?	8.2µM*	?	i	-16.4%
COc1ccc(C(c2nnnn2-c2c(C)cccc2C)N2CCN(C/C=C/c3ccccc3)CC2)cc1 (stereo unspecified)	-4.1%	3.4%	?	?	i	?
CCN(Cc1ccccc1)C(=O)c1cc(-c2ccccc2)n[nH]1	/	/	i	?	i	?
COCCCNC(=S)N/N=C/c1ccc(O)cc1O	-10.1%	-17.3%	i	?	i	?
COc1ccc(/C=C/c2ccncc2)c2ccccc12	?	?	i	-21.2%	i	?
O=C(NCCc1ccccc1)C1CCC(=O)N1C1CCCC1 (stereo unspecified)	23.8%	26.2%	i	7.8%	i	1.9%
CCCOC1CCCN(C(=O)c2cc(COc3c(F)cccc3F)on2)C1 (stereo unspecified)	10.7%	1.4%	?	?	i	?
SMILES	HT1080-NT tox	HT1080 IDH1KD tx	KB-V1 MDR tox	DT40 TDP1 CPT	KB-3-1 tox	DT40 TDP1 no CPT
CC(=O)c1ccc[nH]1	/	/	/	-12.2%	/	0.6%
CSc1nnc(NC(=O)c2nc(S(=O)(=O)Cc3ccccc3)ncc2Cl)s1	20.6µM*	23.1µM*	?	11.6µM*	18.4µM*	16.4µM*
CN(C)S(=O)(=O)N1CCN(CC(O)COc2ccc3cc(Br)ccc3c2)CC1 (stereo unspecified)	?	-29.8%	?	14.6µM*	?	8.2µM*
Cc1ccc(C(=O)c2c3ccccc3[n+]([O-])n2CCC(=O)O)cc1	14.9%	-1.0%	i	-12.7%	i	-4.5%
NC(=O)C1=C[C@@H](c2ccc(C(F)(F)F)cc2)C[C@@H](OCc2ccc(CO)cc2)O1	0.0%	-0.5%	i	?	i	14.6µM*
OCCN1CCN(c2cc(-c3ccc(CO)cc3)nc3ccnn23)CC1	?	4.7%	i	-1.5%	i	-9.6%
CN(C)NC(=S)Nc1ccc(Cl)cc1	?	?	i	-13.7%	i	-6.5%
CC12CCC(C(=O)N(c3nccs3)C1=O)C2(C)C (stereo unspecified)	0.4%	16.5%	i	6.2%	i	-24.4%
c1ccc(CSc2nnc(-c3ccccc3)c(-c3ccccc3)n2)cc1	-20.3%	-1.9%	18.4µM*	?	i	?
C(=NN=C(NN=Cc1cccs1)NN=Cc1cccs1)c1cccs1	?	-26.0%	?	5.17µM*	?	2.91µM*
O=C(NNC(=O)C1CCN(S(=O)(=O)c2ccc(Cl)cc2)CC1)c1ccccc1O	-22.3%	?	i	?	?	?
N#CCCN1CCC(NC(=O)OCc2ccccc2)CCC1=O (stereo unspecified)	19.5%	5.5%	?	-0.7%	i	-1.6%
C=CCn1c(SCc2nc3ccccc3c(=O)[nH]2)nc2scc(C3CC3)c2c1=O	-20.3%	-13.0%	i	14.6µM*	i	16.4µM*
Cc1ccc(-c2nc3sc(CCNC(=O)c4ccc(Br)o4)c(C)n3n2)cc1	/	/	i	?	i	29.1µM*
Cc1cccc(OCC(=O)Nc2ccc(S(=O)(=O)N3CCCC3)cc2)c1	-16.2%	-8.3%	i	?	i	?
CN1C[C@@H]2C(c3ccccc3)C3(c4ccccc4)CC2(C3)[C@H]1c1ccccc1 (stereo partly specified)	3.7%	3.3%	i	25.9µM*	i	?
